Measurements published in PubChem BioAssay (NCATS).
Unmarked numbers belong to inactive results. Inconclusive results are not listed. Calls of active or inactive are those of the source. Unless noted, calls come from the whole dose curve; as a rule, active = well fitted curve in either direction with a large enough effect (not every such curve was filed as active); inconclusive = small, poorly fitted or top-dose-only effect, or another doubt; inactive = flat fitted curve, though single readings scatter.

Legend:
[1] = NFAT Signaling Pathway (AID 444); conditions: Jurkat NFAT-bla M1, carbachol, beta-lactamase ratio, 5 h; at 17.2 µM (top of the series) unless noted;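 note: carbachol stimulus at about its EC50 of 1 µM final; % is set by controls: 0 for no effect and ±100 for the full control effect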
Summary of the method: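 Jurkat cells with NFAT-driven β-lactamase reporter and co-expressed M1 receptor, stimulated with carbachol (final 1 uM, ~EC50), compound titration, 5 h at 37 °C. CCF4 loaded 1 h at RT; 460/530 nm ratio gave %activity and AC50.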

[2] = Stat Signaling Pathway (AID 446); conditions: ME-180 SIE beta-lactamase reporter, IL-6 stimulated, 5 h; at 17.2 µM (top of the series) unless noted;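 note: ME-180 cervical cancer cells given 40 pM IL-6 alongside compound; SIE-controlled beta-lactamase reporter measured as 460/530 nm FRET emission ratio; % is set by controls: 0 for no effect and ±100 for the full control effect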
Summary of the method: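 Reporter line: ME-180 cervical carcinoma, SIE-beta-lactamase. Treatment: compound with 40 pM IL-6, 5 hrs, 37 C, in low-serum OPTI-MEM with 10 mM HEPES pH 7.3. Detection: 460/530 nm fluorescence.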

[3] = biological target: Glucocorticoid receptor (Homo sapiens) (UniProt P04150); assay: GR-GFP Redistribution (AID 450;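 active = compounds whose dose series gives a full or clear partial fitted curve of increased nuclear translocation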; note: potency is the fitted concentration of half-maximal effect); conditions: U2OS GR-GFP nuclear translocation, laser cytometry, 2 h; series mostly up to 20.6 µM
[4] = qHTS Assay for Identification of Small Molecule Agonists for Hypoxia Response Element Signaling Pathway (AID 914; active = well fitted activation curve with a large enough effect in the signal ratio, with a control signal flat, not every such curve was filed as active; the % refers to the signal ratio; note: potency is the fitted concentration of half-maximal effect; for activation: % of control where 0% means no effect); conditions: ME-180 HRE-bla reporter, beta-lactamase ratio, CoCl2, 17 h; activation: stronger effect = higher value
Summary of the method: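 qHTS titration; ME-180 HRE-bla cells; EC50 CoCl2 co-treatment, 17 h at 37 degrees Celsius; CCF4 dye, ex 405nm, em 460nm and 530nm; %Activity from ratio; AC50.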

[5] = biological target: Glucocorticoid receptor (Homo sapiens) (UniProt P04150); assay: GR-EFC Redistribution (AID 451; calls by dose curve; note: potency is the fitted concentration of half-maximal effect); conditions: CHO-K1 GR-EFC translocation, beta-gal luminescence, 2 h
Summary of the method: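 CHO-K1 cells expressing nuclear EA and GR-ED fragments of b-gal; compounds titrated up to 46 uM final, 2 h at 37 C. GR nuclear translocation read as complemented b-gal luminescence after 1 h RT detection.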

[6] = biological target: Mitogen-activated protein kinase 10 (Mus musculus) (UniProt Q61831); assay: JNK3 AlphaScreen Assay (AID 530); conditions: JNK3 lysate, c-Jun phosphorylation; series mostly up to 57.1 µM;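 note: kinase came from lysate of stimulated human HepG2 cells; signal reports phosphorylation of biotinylated GST-cJun 1-79 at Ser73 with 10 µM ATP; % is set by controls: 0 for no effect and ±100 for the full control effect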
Summary of the method: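 Pre-activated (IL-1β/TNFα) JNK3 in HepG2 lysates phosphorylates biotin-GST-cJun(1-79), 10 uM ATP; anti-phospho-cJun(Ser73) AlphaScreen read at room temperature, pH 7.6 Tris buffer. Compounds pre-incubated 15 min as titrations.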

[7] = biological target: 3',5'-cyclic-AMP phosphodiesterase 4B (Homo sapiens) (UniProt Q07343); assay: qHTS Assay for Inhibitors of PDE-IV (AID 607; active = well fitted activation curve with a large enough effect in the main read-out, with a control signal flat, not every such curve was filed as active; note: % of control where 0% means no effect); conditions: HEK293 ACTOne CNG channel cells, membrane potential fluorescence; series mostly up to 22.9 µM
Summary of the method: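 Cell-based read-out of cAMP via a modified cyclic nucleotide-gated channel and membrane potential dye (535/590 nm) in HEK293 cells expressing PDE4 endogenously. Compounds tested up to 22.9 uM final; 100 uM RO 20-1724 reference.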

[8] = biological target: Guanine nucleotide-binding protein G(i) subunit alpha-1 (Homo sapiens) (UniProt P63096); assay: qHTS Assay for Inhibitors of RGS12 GoLoco Motif Activity (Green Fluorophore) (AID 879; active = well fitted curve in the direction sought with a large enough effect; an effect the other way counts as inactive or inconclusive;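 note: 0% = labeled peptide with Gαi1 and full inhibition = labeled peptide alone without protein; negative values mean loss of peptide binding seen as reduced polarization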); conditions: Galphai1/FITC-RGS12 GoLoco peptide, fluorescence polarization; series mostly up to 57.1 µM
Summary of the method: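 Fluorescence polarization assay: 50 nM Gαi1 with 10 nM FITC-labeled RGS12 GoLoco peptide in 10 mM Tris pH 7.5, 150 mM NaCl, 0.1 mM GDP, 0.05% NP40, 10 min at room temperature with compound.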

[9] = biological target: Pyruvate kinase (Leishmania mexicana) (UniProt Q27686); assay: qHTS Validation Assay for Inhibitors of Leishmania Mexicana Pyruvate Kinase (AID 945; active = well fitted curve in the direction sought with a large enough effect; an effect the other way counts as inactive or inconclusive;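 note: 0% = DMSO only neutral control wells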); conditions: purified L. mexicana pyruvate kinase, enzyme activity, E451W mutant enzyme; series mostly up to 57.5 µM
Summary of the method: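 Read-out: luminescence from PKLight stop/detection reagent, data normalized to DMSO. Reaction: 0.2 nM E451W LmPYK, 0.5 mM PEP, 0.1 mM ADP, pH 7.2, 1 h room temperature.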

[10] = biological target: Pyruvate kinase PKM (Homo sapiens) (UniProt P14618); assay: qHTS Assay for Activators of Human Muscle Pyruvate Kinase (AID 954; active = well fitted curve in the direction sought with a large enough effect, not every such curve was filed as active;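 note: 0% = uninhibited enzyme and -100% = no enzyme or full thiadiazolimine inhibition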); conditions: purified human muscle pyruvate kinase, luciferase-coupled luminescence, 1 h; series mostly up to 57.5 µM
Summary of the method: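 Human PKM2 activity is measured as ATP generation, detected by luciferase-coupled luminescence. The enzyme (0.1 nM) acts on 0.5 mM PEP and 0.1 mM ADP for 1 h at ambient temperature; data are normalized to uninhibited and full-inhibition wells.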

[11] = biological target: Alpha-galactosidase A (Homo sapiens) (UniProt P06280); assay: Counterscreen for Glucocerebrosidase Inhibitors: qHTS Assay for Human alpha-Galactosidase at pH 4.5 (AID 992; active = well fitted curve in the direction sought with a large enough effect; an effect the other way counts as inactive or inconclusive; note: 0% is about no effect); conditions: purified enzyme, fluorogenic substrate; series mostly up to 76.9 µM
Summary of the method: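 Quantitative HTS: compounds tested from 0.7 nM up to 77 uM against 2 nM enzyme with 80 uM 4-MU alpha-D-galactopyranoside. The 20 min room-temperature reaction is stopped with 1M NaOH/1M glycine, pH 10.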

[12] = qHTS Assay for Identification of Small Molecule Antagonists for NFkB Signaling Pathway (AID 895; active = well fitted inhibition curve with a large enough effect in the signal ratio, with a control signal flat, not every such curve was filed as active; the % refers to the signal ratio; note: % is set by controls: 0 for no effect and ±100 for the full control effect); conditions: NFkB beta-lactamase reporter cells, FRET ratio 460/530, stimulated with 10 pM TNF alpha; series mostly up to 38.3 µM
Summary of the method: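 ME-180 NFkB-bla cells (beta-lactamase under NFkB response element), plated overnight, treated with compound then 10 pM TNF alpha (about EC50) for 5 hrs at 37 C. LiveBLAzer FRET read at 460/530 nm emission, 405 nm excitation.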

[13] = qHTS Assay for Identification of Small Molecule Antagonists for Thrombopoietin (TPO) Signaling Pathway (AID 918; active = well fitted curve in the direction sought with a large enough effect; an effect the other way counts as inactive or inconclusive; note: potency is the fitted concentration of half-maximal effect; nearly all actives have a fitted effect of over 60% in size); conditions: TPO-dependent cell signaling reporter, antagonist mode
Summary of the method: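 Ba/F3 (murine, hTPO-R, GPIIb-luc reporter); overnight IL-3 withdrawal; cpd + TPO 26 pM final (EC50); 24 h 37 C/5% CO2; Steadylite luminescence after 10 min RT.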

[14] = biological target: Muscarinic acetylcholine receptor M1 (Rattus norvegicus) (UniProt P08482); assay: qHTS Assay for Antagonists of Acetylcholine Muscarinic M1 Receptor: Kinetic Measurement of Intracellular Calcium Response (AID 943; active = well fitted curve in the direction sought with a large enough effect; an effect the other way counts as inactive or inconclusive;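 note: Fluo-4 calcium signal as peak divided by basal fluorescence over 4 min; nearly all actives have a fitted effect of over 75% in size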); conditions: M1-expressing cells, kinetic intracellular calcium fluorescence; series mostly up to 35.3 µM
Summary of the method: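 Rat M1-CHO cells, 2000/well, overnight → Fluo-4 no-wash dye with probenecid, 1 h 37C → compound 10 min, room temp → basal read 6 s → carbachol EC80 (100 nM) → 4 min kinetic read; peak/basal.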

[15] = biological target: alpha-glucosidase (Oryza sativa, rice) (UniProt Q653V4); assay: Counterscreen for Glucocerebrosidase Inhibitors: qHTS Assay for Rice alpha-Glucosidase at pH 5.0 (AID 997; active = well fitted curve in the direction sought with a large enough effect; an effect the other way counts as inactive or inconclusive;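 note: 0% = full activity with enzyme and -100% = basal without enzyme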); conditions: rice alpha-glucosidase enzyme activity; series mostly up to 76.9 µM
Summary of the method: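 Rice alpha-glucosidase (4 nM final) with 400 uM 4-methylumbelliferyl-alpha-D-glucopyranoside in citrate buffer pH 5.0, 20 min at room temperature, stopped at pH 10; fluorescence 365/440 nm, compounds 0.7 nM–77 uM, AC50 from Hill fits.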

Sequence of Pyruvate kinase PKM (Homo sapiens) (P14618 whole entry, looked up): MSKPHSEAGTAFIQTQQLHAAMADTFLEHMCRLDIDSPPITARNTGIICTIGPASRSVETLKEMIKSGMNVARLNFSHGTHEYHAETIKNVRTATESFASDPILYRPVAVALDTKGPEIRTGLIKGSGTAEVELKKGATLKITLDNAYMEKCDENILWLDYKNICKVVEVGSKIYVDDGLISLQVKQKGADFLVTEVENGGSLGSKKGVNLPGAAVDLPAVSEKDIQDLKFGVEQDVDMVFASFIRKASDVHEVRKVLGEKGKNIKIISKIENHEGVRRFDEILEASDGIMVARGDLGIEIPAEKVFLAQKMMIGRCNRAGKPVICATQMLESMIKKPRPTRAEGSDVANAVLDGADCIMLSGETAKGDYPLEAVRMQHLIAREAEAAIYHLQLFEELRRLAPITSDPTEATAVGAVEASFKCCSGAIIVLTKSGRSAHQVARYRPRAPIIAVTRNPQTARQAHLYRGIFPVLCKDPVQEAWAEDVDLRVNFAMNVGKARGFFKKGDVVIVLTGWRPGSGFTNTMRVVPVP
Sequence of Glucocorticoid receptor (Homo sapiens) (P04150 whole entry, looked up, the tested form may be a part): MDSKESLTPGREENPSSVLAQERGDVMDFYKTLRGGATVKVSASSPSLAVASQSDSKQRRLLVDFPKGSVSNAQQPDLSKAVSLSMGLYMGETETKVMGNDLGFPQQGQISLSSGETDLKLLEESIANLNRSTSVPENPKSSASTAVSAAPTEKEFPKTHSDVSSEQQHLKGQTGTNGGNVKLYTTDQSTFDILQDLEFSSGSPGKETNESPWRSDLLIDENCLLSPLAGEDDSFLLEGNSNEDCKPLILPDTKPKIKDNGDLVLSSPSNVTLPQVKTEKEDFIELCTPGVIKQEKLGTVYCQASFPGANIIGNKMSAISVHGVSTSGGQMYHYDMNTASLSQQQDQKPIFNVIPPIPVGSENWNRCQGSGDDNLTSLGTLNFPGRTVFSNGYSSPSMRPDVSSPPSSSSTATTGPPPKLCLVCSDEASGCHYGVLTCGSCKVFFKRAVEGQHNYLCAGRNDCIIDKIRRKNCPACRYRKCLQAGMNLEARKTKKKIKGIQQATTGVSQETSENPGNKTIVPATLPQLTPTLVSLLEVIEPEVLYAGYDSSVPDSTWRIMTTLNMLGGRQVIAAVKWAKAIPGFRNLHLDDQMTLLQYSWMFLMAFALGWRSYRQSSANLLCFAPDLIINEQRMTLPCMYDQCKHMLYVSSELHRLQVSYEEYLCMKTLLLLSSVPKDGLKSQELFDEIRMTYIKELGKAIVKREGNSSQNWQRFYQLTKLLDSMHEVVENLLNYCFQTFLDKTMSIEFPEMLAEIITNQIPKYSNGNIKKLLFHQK
Sequence of Alpha-galactosidase A (Homo sapiens) (P06280 whole entry, looked up): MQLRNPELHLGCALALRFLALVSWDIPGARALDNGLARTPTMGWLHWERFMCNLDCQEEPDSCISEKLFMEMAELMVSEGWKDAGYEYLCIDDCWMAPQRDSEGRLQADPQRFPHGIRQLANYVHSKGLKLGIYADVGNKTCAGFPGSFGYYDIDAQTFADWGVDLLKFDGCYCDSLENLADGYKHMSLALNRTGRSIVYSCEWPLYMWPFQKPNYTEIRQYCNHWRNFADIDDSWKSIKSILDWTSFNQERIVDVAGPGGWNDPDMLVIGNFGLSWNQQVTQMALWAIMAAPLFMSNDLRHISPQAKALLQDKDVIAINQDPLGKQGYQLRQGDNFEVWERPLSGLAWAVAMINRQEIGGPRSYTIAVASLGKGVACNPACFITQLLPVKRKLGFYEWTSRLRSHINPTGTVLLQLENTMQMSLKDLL
Sequence of 3',5'-cyclic-AMP phosphodiesterase 4B (Homo sapiens) (Q07343 whole entry, looked up): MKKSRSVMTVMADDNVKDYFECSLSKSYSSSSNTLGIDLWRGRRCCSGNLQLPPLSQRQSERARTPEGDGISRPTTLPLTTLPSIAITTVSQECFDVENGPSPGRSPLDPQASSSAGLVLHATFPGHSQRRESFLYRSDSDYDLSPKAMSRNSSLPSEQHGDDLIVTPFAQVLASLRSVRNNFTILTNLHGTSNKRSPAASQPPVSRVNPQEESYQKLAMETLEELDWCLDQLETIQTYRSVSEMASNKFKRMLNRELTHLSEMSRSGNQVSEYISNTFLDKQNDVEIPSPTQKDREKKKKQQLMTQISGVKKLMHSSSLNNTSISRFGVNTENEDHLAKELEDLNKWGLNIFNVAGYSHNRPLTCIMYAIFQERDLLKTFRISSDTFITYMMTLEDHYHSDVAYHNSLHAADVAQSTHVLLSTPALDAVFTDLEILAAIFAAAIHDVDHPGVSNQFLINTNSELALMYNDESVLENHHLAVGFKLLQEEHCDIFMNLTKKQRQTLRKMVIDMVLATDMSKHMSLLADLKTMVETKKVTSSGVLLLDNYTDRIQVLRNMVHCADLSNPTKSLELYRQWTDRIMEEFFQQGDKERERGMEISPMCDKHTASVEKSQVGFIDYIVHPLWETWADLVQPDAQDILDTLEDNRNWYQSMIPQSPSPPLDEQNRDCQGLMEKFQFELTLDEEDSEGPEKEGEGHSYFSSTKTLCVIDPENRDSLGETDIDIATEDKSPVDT
Sequence of Pyruvate kinase (Leishmania mexicana) (Q27686 2-499 E452W): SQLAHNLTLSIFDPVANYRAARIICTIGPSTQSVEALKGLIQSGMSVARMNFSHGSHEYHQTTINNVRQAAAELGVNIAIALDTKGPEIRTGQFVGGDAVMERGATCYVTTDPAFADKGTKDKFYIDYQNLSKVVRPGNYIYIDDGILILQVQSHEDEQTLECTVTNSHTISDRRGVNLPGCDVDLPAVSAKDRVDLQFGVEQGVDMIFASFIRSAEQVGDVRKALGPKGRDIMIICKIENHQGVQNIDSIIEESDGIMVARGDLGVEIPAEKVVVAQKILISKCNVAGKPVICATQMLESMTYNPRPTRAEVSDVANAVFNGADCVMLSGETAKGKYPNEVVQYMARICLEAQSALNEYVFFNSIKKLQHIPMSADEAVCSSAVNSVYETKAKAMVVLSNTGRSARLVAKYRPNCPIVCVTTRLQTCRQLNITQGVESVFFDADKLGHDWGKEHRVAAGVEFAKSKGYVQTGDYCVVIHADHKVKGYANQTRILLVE
Sequence of Guanine nucleotide-binding protein G(i) subunit alpha-1 (Homo sapiens) (P63096 whole entry, looked up): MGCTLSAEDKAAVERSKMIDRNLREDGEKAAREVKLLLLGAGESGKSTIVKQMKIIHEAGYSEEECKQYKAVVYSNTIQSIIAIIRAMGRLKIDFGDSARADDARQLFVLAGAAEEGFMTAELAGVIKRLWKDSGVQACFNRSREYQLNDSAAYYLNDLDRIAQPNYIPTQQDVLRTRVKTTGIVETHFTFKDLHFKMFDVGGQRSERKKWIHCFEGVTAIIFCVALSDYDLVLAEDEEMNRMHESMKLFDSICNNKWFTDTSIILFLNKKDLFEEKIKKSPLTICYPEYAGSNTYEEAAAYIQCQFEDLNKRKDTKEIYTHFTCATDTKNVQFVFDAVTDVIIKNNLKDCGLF
Sequence of Muscarinic acetylcholine receptor M1 (Rattus norvegicus) (P08482 whole entry, looked up): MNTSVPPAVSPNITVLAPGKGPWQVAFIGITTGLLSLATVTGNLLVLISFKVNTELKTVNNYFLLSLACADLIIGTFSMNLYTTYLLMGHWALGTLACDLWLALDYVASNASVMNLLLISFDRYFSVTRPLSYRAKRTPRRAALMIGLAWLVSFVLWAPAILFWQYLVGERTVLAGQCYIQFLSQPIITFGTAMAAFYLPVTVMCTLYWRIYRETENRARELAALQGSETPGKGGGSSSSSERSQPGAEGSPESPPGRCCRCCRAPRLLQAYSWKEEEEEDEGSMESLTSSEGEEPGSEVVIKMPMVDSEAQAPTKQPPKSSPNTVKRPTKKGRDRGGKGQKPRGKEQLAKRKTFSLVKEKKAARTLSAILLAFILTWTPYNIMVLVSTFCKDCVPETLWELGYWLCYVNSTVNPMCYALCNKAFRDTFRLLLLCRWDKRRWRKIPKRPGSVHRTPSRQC

Cc1cc(OCCN2CCCCC2)nc2ccccc12
activity change, negative = inhibition [1]: -29.3% | activity, negative = inhibition [2]: 9.41% | Potency [3]: > 20.6 µM

COc1ccc(C2=Nn3c(nnc3-c3ccccn3)SC2)cc1OC
activity change, negative = inhibition [1]: 23.1% | activity, negative = inhibition [2]: -0.925% | Potency [3]: > 20.6 µM | activation [4]: -20.2%

COc1cc(/C=C\C(=O)N2CCC=CC2=O)cc(OC)c1OC
activity change, negative = inhibition [1]: -142% (active) | activity, negative = inhibition [2]: -101% (active) | Potency [3]: > 20.6 µM | Potency [5]: > 20.6 µM | Potency [6]: inactive | Potency [7]: inactive

CC1(C)CC(=O)C2=C(C1)N(Cc1ccco1)C(=O)C2(NC(=O)c1cccnc1)C(F)(F)F (stereo not given)
activity change, negative = inhibition [1]: -3.77% | activity, negative = inhibition [2]: -9.45% | Potency [3]: > 20.6 µM

CC[C@]1(O)C[C@H]2CN(CCc3c([nH]c4ccccc34)[C@](C(=O)OC)(c3cc4c(cc3OC)N(C)[C@@H]3[C@](O)(C(=O)OC)[C@H](OC(C)=O)[C@]5(CC)C=CCN6CC[C@]43[C@@H]65)C2)C1
activity change, negative = inhibition [1]: 0.463% [at 38 µM] | activity, negative = inhibition [2]: -18.9% [at 38 µM] | Potency [3]: > 46 µM | Potency [5]: > 46 µM | Potency [6]: inactive | Potency [7]: inactive | outcome [8]: inactive | Potency [9]: inactive | outcome [10]: inactive | outcome [11]: inactive

FC(F)(F)c1cc(CO[C@@H]2CCCN[C@H]2c2ccccc2)cc(C(F)(F)F)c1
activity change, negative = inhibition [1]: 16.5% [at 38 µM] | activity, negative = inhibition [2]: -14.5% [at 38 µM] | Potency [3]: > 46 µM | Potency [5]: > 46 µM | Potency [6]: inactive | Potency [12]: inactive | Potency [13]: 10 µM (active) | Potency [14]: inactive | Potency [9]: inactive | outcome [10]: inactive | outcome [11]: inactive | outcome [15]: inactive

Cc1cc(C)c(-n2c(O)c(C=NCCN3CCOCC3)c(=O)[nH]c2=O)c(C)c1
activity change, negative = inhibition [1]: 7.98% | activity, negative = inhibition [2]: 4.18% | Potency [3]: > 20.6 µM | activation [4]: -6.53%

CCOC(=O)c1[nH]c2ccc(OC)cc2c1NC(=O)CN1CCN(c2ccccn2)CC1
activity change, negative = inhibition [1]: -9.84% | activity, negative = inhibition [2]: -2.44% | Potency [3]: > 20.6 µM

COc1cccc(-c2nc(NCc3ccco3)c3ccccc3n2)c1O
activity change, negative = inhibition [1]: 7.35% | activity, negative = inhibition [2]: -8.59% | Potency [3]: > 20.6 µM

COC(=O)c1ccccc1NC(=O)CSc1nnc(-c2ccncc2)o1
activity change, negative = inhibition [1]: 4.54% | activity, negative = inhibition [2]: 0.0286% | Potency [3]: > 20.6 µM

COC(=O)[C@@H](NC(=O)c1cc(-c2ccccc2)nc2ccccc12)c1ccccc1
activity change, negative = inhibition [1]: -7.43% [at 38 µM] | activity, negative = inhibition [2]: 1.95% [at 38 µM] | Potency [3]: > 46 µM | Potency [5]: > 46 µM | Potency [6]: inactive

Cc1sc(-n2c(C)cc(/C=N/n3cnnc3)c2C)c(C#N)c1C
activity change, negative = inhibition [1]: -9.91% | activity, negative = inhibition [2]: -17% | Potency [3]: > 20.6 µM

CN1CCc2cc(O)c(O)cc2[C@H](c2ccccc2)C1
activity change, negative = inhibition [1]: -1.87% [at 38 µM] | activity, negative = inhibition [2]: -12.3% [at 38 µM] | Potency [3]: > 46 µM | Potency [5]: > 46 µM | Potency [6]: inactive | Potency [7]: inactive | outcome [8]: inactive | Potency [13]: 10 µM (active) | Potency [9]: inactive | outcome [10]: inactive | outcome [11]: inactive | outcome [15]: inactive

Cc1cccc(Nc2ncnc3ccccc23)c1
activity change, negative = inhibition [1]: -1.27% | activity, negative = inhibition [2]: -0.134% | Potency [3]: > 20.6 µM

Cc1nc2oc(C(=O)c3ccc(Br)cc3)c(N)c2c2c1COC(C)(C)C2
activity change, negative = inhibition [1]: 27.3% | activity, negative = inhibition [2]: 0.926% | Potency [3]: > 20.6 µM

CCOC(=O)N1CCN(c2ncnc3c2cnn3-c2ccc(OC)cc2)CC1
activity change, negative = inhibition [1]: 10.2% | activity, negative = inhibition [2]: -2.17% | Potency [3]: > 20.6 µM

Cn1c(Cl)nc2c1c(=O)n(Cc1cccc(Br)c1)c(=O)n2C
activity change, negative = inhibition [1]: -23.7% | activity, negative = inhibition [2]: 12.7% | Potency [3]: > 20.6 µM

CCSC1=C(C#N)C(c2cccs2)C(C(=O)OC)=C(C)N1 (stereo not given)
activity change, negative = inhibition [1]: 2.23% | activity, negative = inhibition [2]: -15.6% | Potency [3]: > 20.6 µM

COc1cccc(-c2nnc3sc(-c4ccccc4)nn23)c1
activity change, negative = inhibition [1]: -8.12% | activity, negative = inhibition [2]: -8.55% | Potency [3]: > 20.6 µM

c1coc(-c2nc3nc4ccccc4nc3n2-c2ccc3c(c2)OCCO3)c1
activity change, negative = inhibition [1]: 21.1% | activity, negative = inhibition [2]: -8.28% | Potency [3]: > 20.6 µM

O=C(O)C1CC=CCC1C(=O)N1CCN(c2nc(-c3ccccc3)c3ccccc3n2)CC1 (stereo not given)
activity change, negative = inhibition [1]: -12% | activity, negative = inhibition [2]: 9.49% | Potency [3]: > 20.6 µM | Potency [4]: 3.98 µM (active)

N#Cc1nc(-c2cccs2)oc1NCc1ccccc1Cl
activity change, negative = inhibition [1]: -29.4% | activity, negative = inhibition [2]: -12.6% | Potency [3]: > 20.6 µM

CC(=O)c1c(OCC(=O)O)ccc2c(C)cc(=O)oc12
activity change, negative = inhibition [1]: -8.66% | activity, negative = inhibition [2]: 13.1% | Potency [3]: > 20.6 µM

Nc1c2c(nc3ccccc13)N(c1ccccc1)CC2
activity, negative = inhibition [2]: 9.15% | Potency [3]: > 20.6 µM

O=C(c1ccccc1)C(CCC(CN1CCOCC1)C(=O)c1ccccc1)CN1CCOCC1 (stereo not given)
activity, negative = inhibition [2]: -25.4%
